# Screens from PubChem BioAssay.
# In the library only some 4.7% were active in any assay of this set; here they are far more common.
# D1 PAM – Potentiators of Human D1 Dopamine Receptor: qHTS | D(1A) dopamine receptor (Homo sapiens), P21728 | HEK293 TREx D1 cells, calcium flux, dopamine EC20 potentiation | potentiation, % at 10 µM | actives 0.036% (n = 360,000) | AID 504651, 2011; in the data active = potentiation above about 30%; also: 0% is about no effect
# Target sequence (P21728 whole entry, looked up): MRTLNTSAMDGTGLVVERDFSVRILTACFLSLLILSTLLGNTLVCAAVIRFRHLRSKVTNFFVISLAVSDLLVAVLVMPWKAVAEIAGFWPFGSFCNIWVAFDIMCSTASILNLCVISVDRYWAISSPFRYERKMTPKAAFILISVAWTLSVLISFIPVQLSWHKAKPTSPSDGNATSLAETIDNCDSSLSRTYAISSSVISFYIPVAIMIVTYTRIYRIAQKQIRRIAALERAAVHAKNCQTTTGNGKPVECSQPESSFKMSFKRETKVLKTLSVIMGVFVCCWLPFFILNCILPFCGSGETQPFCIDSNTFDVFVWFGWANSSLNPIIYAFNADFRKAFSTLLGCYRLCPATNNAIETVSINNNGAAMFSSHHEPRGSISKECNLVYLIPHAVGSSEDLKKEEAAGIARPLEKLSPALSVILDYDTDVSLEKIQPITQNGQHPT
# D1 ag – Allosteric Agonists of the Human D1 Dopamine Receptor: qHTS; actives 1% (n = 360,000); activation, % at 2 µM; D(1A) dopamine receptor (Homo sapiens), P21728; HEK293 T-REx D1 cells, calcium flux, agonist mode; also: 0% is about no effect
#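 Inducible HEK293 T-REx D1 cells, force-coupled to calcium signalling, were plated at 4000 cells/well with tetracycline and held overnight at 30 C. After no-wash calcium dye loading, compound-evoked calcium rise over 180 s flagged agonists.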
# D1 antagonist – Antagonist of Human D 1 Dopamine Receptor: qHTS; HEK293 TREx D1 cells, calcium flux, dopamine EC80; stronger effect = lower value; D(1A) dopamine receptor (Homo sapiens), P21728; activity change, negative = inhibition, % at 10 µM; actives 3.2% (n = 360,000); AID 504652, 2011; in the data active = activity change below about -30%; also: % is scaled to controls: 0 for no effect and ±100 for the full control effect
#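 Tetracycline-induced HEK293 T-REx cells with force-coupled D1 receptor were loaded with a no-wash calcium dye. Compound was added after a 10 s baseline and read kinetically for 180 s; EC80 dopamine was then added and calcium flux followed another 180 s.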
# TRHR PAM – qHTS for Small Molecule Agonists and Allosteric Enhancers of Human TRH Receptor: Primary Screen for Enhancers; Thyrotropin-releasing hormone receptor (Homo sapiens), P34981; TRHR cells, fluo-8 calcium fluorescence, EC20 TRH enhancement; enhancement, % at 2 µM; actives 0.66% (n = 360,000); in the data active = enhancement above about 30%; also: 0% is about no effect
#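 TRHR-expressing cells loaded with fluo-8 calcium dye were read kinetically (ex 480/em 530) during compound addition, then stimulated with an EC20 of TRH (10 nM final). Enhancement of the Gq-mediated intracellular calcium response was scored.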
# TRHR ag – qHTS for Small Molecule Agonists and Allosteric Enhancers of Human TRH Receptor: Primary Screen for Agonists. Thyrotropin-releasing hormone receptor (Homo sapiens), P34981. TRHR cells, calcium flux fluo-8, FDSS agonist mode. activation, % at 2 µM. actives 0.18% (n = 360,000). AID 493084, 2011; also: 0% is about no effect
#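 In this calcium-flux screen, cells bearing human TRHR are dye-loaded with fluo-8, baselined for 10 cycles, then exposed to library compounds; positive kinetic calcium responses during the agonist phase mark hits, with TRH as control.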
# * marks the source's active call; other numbers are inactive results; . = not tested or not shown. Rule as the data show it, unless noted: active = activation above about 30%; inactive = the rest.
SMILES,D1 PAM,D1 ag,D1 antagonist,TRHR PAM,TRHR ag
O=C(NCCC1=CCCCC1)C1CCN(C(=O)N2CCOc3ccccc32)CC1,0,1,-2,3,0
CC(=O)Nc1ccc(S(=O)(=O)NC(C)C(=O)NCC(c2ccco2)N2CCCCC2)cc1 (stereo not drawn),-2,1,-46*,3,0
COc1ccccc1/C=C/CN1CCN(c2ccccc2)CC1,-8,2,-54*,0,0
COc1ccc(S(=O)(=O)NCCc2csc3nc(-c4ccc(Cl)cc4)nn23)cc1C,0,-1,.,2,0
CC(C)c1cnc2c(c1SCC(=O)Nc1ccc(C(N)=O)cc1)c(=O)n(C)c(=O)n2C,1,-1,4,-1,0
COC(=O)[C@H]1[C@H]2C[C@@H]3c4[nH]c5cc(OC)ccc5c4CCN3C[C@H]2C[C@@H](OC(=O)/C=C/c2cc(OC)c(OC)c(OC)c2)[C@@H]1OC,7,2,2,-6,-1
Cc1cccc(CCNC(=O)c2sc3nc4n(c(=O)c3c2C)CCCC4)c1,-1,32*,7,-4,9
COc1cc(NC(=O)CCc2c(C)nc3c(-c4ccc(F)cc4)c(C)nn3c2C)cc(OC)c1OC,-8,0,-41*,4,0
CCC(=O)N1c2ccc(S(=O)(=O)NCc3cccc(OC)c3)cc2CC1C (stereo not drawn),2,18,-76*,-4,-1
O=C(Nc1nnc(S(=O)(=O)N2CCCc3ccccc32)s1)c1ccccc1,0,0,-33*,2,0
O=C(NCCc1ccccc1)C1COc2ccccc2C1 (stereo not drawn),-3,3,-7,-2,0
CN(C(=O)CC(=O)Nc1ccc2nc3n(c(=O)c2c1)CCCCC3)c1ccccc1F,-2,1,-2,18,-1
N#Cc1cccc(S(=O)(=O)N2CCN(S(=O)(=O)c3ccc4c(c3)OCCO4)CC2)c1,-5,4,0,-6,0
CSc1ncc(C(=O)Nc2ccccc2C)c(C)n1,-5,4,-4,5,0
COc1ccc(NC(=O)c2cc3ccccc3o2)c(OC)c1,0,8,9,-1,1
COc1ccc(S(N)(=O)=O)cc1C(=O)NCCCN1CCN(c2ccc(C)cc2)CC1,-20,3,-42*,-3,0
CSc1ncc(C(=O)Nc2cc(Cl)ccc2C)c(-c2ccccc2)n1,1,1,-2,27,-1
Cc1cc(CNC(=O)COc2ccc(F)cc2)c2ccccc2n1,-10,9,12,-1,-1
CCOc1ccc2cc(-c3nnc(Nc4ccc(C)cc4)s3)c(=O)oc2c1,-1,3,12,0,3
CCc1nc(NCC2CCCO2)c(C#N)c2c1COC(C)(C)C2 (stereo not drawn),-2,1,-35*,8,-1
Cc1ccccc1NC(=O)Cn1c(=O)oc2cc(Br)ccc21,0,18,-25,-5,0
Cc1ccc2oc(C(=O)N(Cc3ccccc3F)C3CCS(=O)(=O)C3)c(C)c2c1 (stereo not drawn),2,19,-11,1,1
Cc1cc(C)c2[nH]c(=O)c(CN(Cc3cccs3)C(=S)NCC3CCCO3)cc2c1 (stereo not drawn),-6,-1,-31*,-3,-1
CC(C)n1c(S(=O)(=O)O)nc2ccccc21,-7,2,-34*,-5,1
COc1ccc(NS(=O)(=O)c2cc(N/C(=N\S(=O)(=O)c3ccccc3)c3ccc(F)cc3)ccc2Cl)cc1,0,8,-38*,-1,1
SMILES,D1 PAM,D1 ag,D1 antagonist,TRHR PAM,TRHR ag
O=C(NCc1ccco1)c1ccccc1,-6,0,0,6,1
Cc1c(CCC(=O)NCCc2ccccc2F)c(=O)oc2cc(O)ccc12,-1,-1,4,4,0
CCN(CC)C1=CC2=CC(=C(C#N)C#N)CCC2CC1 (stereo not drawn),-10,487*,-82*,4,0
O=C(Nc1ccc(S(=O)(=O)N(Cc2ccccc2)c2ccccc2)cc1)c1ccc(F)cc1,1,10,-16,0,1
COc1cccc(C(CNc2ccc(S(=O)(=O)N3CCN(C)CC3)cc2[N+](=O)[O-])N(C)C)c1 (stereo not drawn),-7,8,-22,0,0
Cc1ccc(S(=O)(=O)N(Cc2ccccc2)Cc2ccco2)cc1,-9,11,-31*,-1,3
